Experiments:
Type in all cases: functional
Plasmodium falciparum [1] = assay: GSK_TCMDC: Inhibition of Plasmodium falciparum 3D7 in whole red blood cells, using parasite LDH activity as an index of growth. Test compounds present at 2uM
Plasmodium falciparum [2] = assay: GSK_TCMDC: Inhibition of Plasmodium falciparum Dd2 in whole red blood cells, using parasite LDH activity as an index of growth. Test compounds present at 2uM
HepG2 = assay: GSK_TCMDC: Percent inhibition of human HepG2 cell line. Test compounds present at 10uM.

| Compound | Inhibition (Plasmodium falciparum [1]) | Inhibition (Plasmodium falciparum [2]) | Inhibition (HepG2) |
| --- | --- | --- | --- |
| O=C(O)C(F)(F)F.OC1CCCN(Cc2ccc(-c3cccc(-c4nc5cc(F)ccc5[nH]4)c3)cc2)C1 (stereo not drawn) | 99% | 49% | 28% |
| O=C(c1ccc([N+](=O)[O-])o1)N1CCC(c2cn(Cc3cccc(F)c3)c3ccccc23)CC1 | 97% | 95% | 1% |
| COc1ccc(N2CCN(CCCC/C=C/c3ccc(NC(=O)c4cc(Cl)cc(Cl)c4)cc3)CC2)c(OC)c1 | 99% | 39% | 20% |
| Cc1cc(CN2CCC(Nc3ncc(-c4ccsc4)c4nc(C(F)(F)F)ccc34)CC2)no1.Cl | 81% | 67% | 8% |
| CC(C)CCNC(=O)[C@@H]1[C@H]2C(=O)N(C3CCCCC3)C(=O)[C@H]2[C@H]2C=C[C@@H]3C(c4ccc(C(C)(C)C)cc4)=NO[C@@H]3N21 | 96% | 48% | 0% |
| COc1cc(Br)ccc1N1CCN(CCCCNC(=O)c2ccc(NC(=O)c3ccc(Cl)cc3)cc2)CC1.Cl | 96% | 33% | 55% |
| COc1cc2nc(C)nc(Nc3cccc(Br)c3)c2cc1OC.Cl | 100% | 82% | 0% |
| CC(Cc1ccc(OCCN2CCN(c3cccc(C(F)(F)F)c3)CC2)cc1)NCC(O)c1cccc(C(F)(F)F)c1.Cl (stereo not drawn) | 97% | 91% | 11% |
| O=C(NCCc1ccccc1)N(Cc1ccccc1-c1ccc(CNC2CCCC2)cc1)C1CCN(Cc2ccccc2)CC1.O=C(O)C(F)(F)F | 96% | 95% | 96% |
| Cl.c1ccc(-c2ccc3c(Nc4ccc5[nH]ccc5c4)ccnc3c2)nc1 | 91% | 78% | 11% |
| CC(=O)Nc1ccc(CN2CCC(NC(=O)c3ccc(-c4ccc(N(C)C)cc4)s3)CC2)cc1.O=C(O)C(F)(F)F | 100% | 57% | 20% |
| CN1CCN(c2cc(NC(=O)Nc3ccc(-c4ccncc4)c(Cl)c3)ccc2Br)CC1 | 100% | 99% | 23% |
| Cc1ccc(NC(=S)NC2CCN(CCCCCNC(=O)/C=C/c3ccc(Cl)c(Cl)c3)CC2)cc1Cl | 100% | 56% | 45% |
| Cc1[nH]c(C)c(-c2ccc(Nc3ccc(C(F)(F)F)cn3)cc2)c(=O)c1Br | 99% | 98% | 30% |
| COC(=O)Nc1ccc(-c2ccc(C(=O)NC3CCN(C[C@H](O)c4ccnc5ccc(OC)cc45)CC3)cc2)c(C)c1 | 100% | 97% | 32% |
| NC(=O)c1ccsc1NC(=O)CNC(c1ccc(F)cc1)c1cccs1 (stereo not drawn) | 92% | 71% | 31% |
| O=C(/C=C/c1ccc(Cl)c(Cl)c1)NCCC(CN1CCC(c2c[nH]c3ccccc23)CC1)c1ccccc1 (stereo not drawn) | 100% | 42% | 84% |
| Brc1ccccc1CNc1ccnc(NCCn2ccnc2)n1 | 99% | 33% | 72% |
| CC(C)N1CCC(N(Cc2ccc(-c3ccc(C(F)(F)F)cc3)cc2)C(=O)Cn2c(CCc3cccc(F)c3F)cc(=O)c3cn(C)nc32)CC1.O=C(O)C(O)C(O)C(=O)O | 89% | 78% | 100% |
| c1ccc2c(c1)ncc1c3ccccc3[nH]c21 | 95% | 36% | 0% |
| c1ccc2[nH]c(-c3ccc(-c4ccc(CN5CCCCC5)cc4)s3)nc2c1 | 100% | 69% | 41% |

| Compound | Inhibition (Plasmodium falciparum [1]) | Inhibition (Plasmodium falciparum [2]) | Inhibition (HepG2) |
| --- | --- | --- | --- |
| COc1ccc(-c2cccc(CNC3CCN(CC4Cn5c(=O)ccc6ccc(F)c4c65)CC3)c2)cc1.O=C(O)C(F)(F)F (stereo not drawn) | 100% | 74% | 22% |
| CNC(=O)c1ccccc1Nc1nc(Nc2ccc(C(=O)O)cc2)ncc1Cl.Cl | 92% | 92% | 60% |
| FC(F)(F)c1cccc(C=NNc2nc3ccccc3[nH]2)c1 | 100% | 99% | 1% |
| NC(=O)NC(=O)C=Cc1ccco1 | 97% | 0% | 32% |
| Cc1ccc(Cn2c(N3CCC(C(=O)NCc4ccccn4)CC3)nc3ccccc32)cc1 | 100% | 99% | 0% |
| CCN(CC)CCCCCNc1c2ccc(Cl)cc2nc2ccc(OC)cc12.Cl | 99% | 99% | 96% |
| O=C(CSc1nn(-c2ccccc2)c(=S)s1)c1c[nH]c2ccccc12 | 93% | 68% | 0% |
| O=C(N[C@H]1CCN(CCc2ccc(O[C@H]3CCNC3)c(Cl)c2)C1)c1ccc(Cl)c(Cl)c1.O=C(O)C(F)(F)F | 100% | 0% | 26% |
| CCOC(=O)c1c(-c2ccccc2)nc2c(sc3ccccc32)c1O | 97% | 65% | 2% |
| O=C(Nc1ccc2c(c1)CCN2C1CCN(Cc2cccc3cc[nH]c23)C1)c1ccco1 (stereo not drawn) | 88% | 86% | 0% |
| O=C(Nc1ccc(N2CCCCC2)c(Cl)c1)c1nc[nH]n1 | 93% | 93% | 0% |
| Cc1noc(C)c1-c1cccc(C(=O)NC2CCN(CCNC(=O)C(c3ccccc3)c3ccccc3)CC2)c1.O=C(O)C(F)(F)F | 85% | 74% | 27% |
| Cc1cccc2c1NC(=O)/C2=N/NC(=S)N(C)C | 96% | 59% | 48% |
| NCCCNc1ccc(-c2ccc(NC(=O)Nc3cc(C(F)(F)F)ccc3F)cc2)cn1.O=C(O)C(F)(F)F | 100% | 66% | 0% |
| COc1ccc(NC(=O)/C=C/c2ccccc2Cl)cc1OCCN1CCC(NCc2cccnc2)CC1 | 100% | 88% | 12% |
| COc1ccc(NS(=O)(=O)c2cccc(C(=O)Nc3ccc(C(F)(F)F)cc3)c2)cc1N1CCN(CC(C)C)CC1.O=C(O)C(F)(F)F | 94% | 4% | 5% |
| Cc1ccc(NC(=O)N2CCC(n3c(-c4ccccc4)nc4cccnc43)CC2)cc1F | 96% | 85% | 23% |
| O=C(O)C(F)(F)F.c1ccc(CN2CCC(NCc3ccccc3-c3ccc(CNCc4ccc5c(c4)OCO5)cc3)CC2)cc1 | 100% | 49% | 26% |
| N=C(N)Nc1nc(-c2cccc(NC(=O)NCc3cccc4ccccc34)c2)cs1 | 100% | 32% | 14% |
| CN1CCN(c2ccnc3ccc(NC(=O)Nc4cccc5ccccc45)cc23)CC1 | 100% | 96% | 0% |
| Cc1sc(NC(=O)Cc2cccc(C(F)(F)F)c2)nc1-c1cccc(Cl)c1 | 100% | 95% | 15% |

| Compound | Inhibition (Plasmodium falciparum [1]) | Inhibition (Plasmodium falciparum [2]) | Inhibition (HepG2) |
| --- | --- | --- | --- |
| CC(C)NCc1ccc(-c2ccc(NC(=O)c3cccc(C#N)c3)cc2)cc1.O=C(O)C(F)(F)F | 99% | 77% | 40% |
| CCC(C)NC(=O)Nc1cccc(-c2cccc(-c3nc4cccc(C)c4[nH]3)c2)c1 (stereo not drawn) | 100% | 27% | 3% |
| CCOc1c(CNCCCNc2nc3ccccc3[nH]2)cc(Br)cc1OC.Cl | 99% | 0% | 29% |
| O=C(O)C(F)(F)F.c1cc(CN2CCN(CCN3CCOCC3)CC2)cc(-c2cccc(-c3nc4ccccc4[nH]3)c2)c1 | 100% | 100% | 29% |
| O=C(/C=C/c1ccc(Cl)c(Cl)c1)NC1CCC(CN2CCC(c3c[nH]c4ccncc34)CC2)CC1 (stereo not drawn) | 100% | 96% | 16% |
| CN1CCC(NCc2cccc(-c3cccc(-c4nc5cc(C(F)(F)F)ccc5[nH]4)c3)c2)CC1.O=C(O)C(F)(F)F | 100% | 100% | 35% |
| O=C(NC1CC1)c1ccc(N2CCC(COc3cccc(F)c3)CC2)nc1 | 89% | 88% | 0% |
| CCOc1ccc2[nH]c(C)cc(=NN=Cc3ccccc3)c2c1 | 96% | 8% | 5% |
| Cc1cc(C2CCN(CCCCNC(=O)c3ccc(-c4ccc(C#N)cc4)cc3)CC2)c(C)cc1OCCO | 96% | 68% | 20% |
| CCCCN(C(=O)c1ccccc1C)c1nnc(-c2ccccc2C)s1 | 92% | 94% | 10% |
| COc1cc(C(=O)NC2CCc3ccccc32)cc(Cl)c1OC (stereo not drawn) | 85% | 60% | 12% |
| Nc1cccc(CNCc2cccc(-c3ccc(-c4nc5ccccc5[nH]4)cc3)c2)c1.O=C(O)C(F)(F)F | 100% | 92% | 0% |
| CC(C)Sc1nc2c(c(=O)n1Cc1ccco1)C1(CCCC1)Cc1ccccc1-2 | 98% | 10% | 8% |
| Cc1cc(NCCC(=O)NCc2cccc(F)c2)nc(NCCc2ccc(F)cc2)n1.O=C(O)C(F)(F)F | 89% | 2% | 0% |
| CN1CCC(NC(=O)c2cccc(Nc3cc(Nc4cccc(Br)c4)ncn3)c2)CC1 | 94% | 6% | 25% |
| Cc1ccccc1CNc1noc(-c2c(F)cccc2Cl)n1 | 97% | 90% | 14% |
| O=C(Nc1cccc(CN2CCCN(Cc3ccc4c(c3)OCO4)CC2)c1)c1ccc(-c2ccccc2)cc1.O=C(O)C(F)(F)F | 90% | 19% | 48% |
| FC(F)(F)c1cccc(CNCC2CCN(Cc3ccc4c(c3)OCO4)CC2)c1.O=C(O)C(F)(F)F | 100% | 19% | 21% |
| CCCCCCn1c(Sc2ccc(C#N)c([N+](=O)[O-])c2)nnc1-c1ccc(N(C)C)cc1 | 92% | 25% | 0% |
